GLS inhibitor: qHTS for Inhibitors of Glutaminase (GLS); GLS enzymatic activity, qHTS titration; Potency, µM (highest dose often 45.5 µM), without a hit: top-dose activity change, negative = inhibition, hits mostly inhibitors; 410,000 tested, 0.21% active; AID 624170, 2012; further: on the % scale 0 is the no-effect control and ±100 the full control effect
Target sequence (O94925 whole entry, looked up): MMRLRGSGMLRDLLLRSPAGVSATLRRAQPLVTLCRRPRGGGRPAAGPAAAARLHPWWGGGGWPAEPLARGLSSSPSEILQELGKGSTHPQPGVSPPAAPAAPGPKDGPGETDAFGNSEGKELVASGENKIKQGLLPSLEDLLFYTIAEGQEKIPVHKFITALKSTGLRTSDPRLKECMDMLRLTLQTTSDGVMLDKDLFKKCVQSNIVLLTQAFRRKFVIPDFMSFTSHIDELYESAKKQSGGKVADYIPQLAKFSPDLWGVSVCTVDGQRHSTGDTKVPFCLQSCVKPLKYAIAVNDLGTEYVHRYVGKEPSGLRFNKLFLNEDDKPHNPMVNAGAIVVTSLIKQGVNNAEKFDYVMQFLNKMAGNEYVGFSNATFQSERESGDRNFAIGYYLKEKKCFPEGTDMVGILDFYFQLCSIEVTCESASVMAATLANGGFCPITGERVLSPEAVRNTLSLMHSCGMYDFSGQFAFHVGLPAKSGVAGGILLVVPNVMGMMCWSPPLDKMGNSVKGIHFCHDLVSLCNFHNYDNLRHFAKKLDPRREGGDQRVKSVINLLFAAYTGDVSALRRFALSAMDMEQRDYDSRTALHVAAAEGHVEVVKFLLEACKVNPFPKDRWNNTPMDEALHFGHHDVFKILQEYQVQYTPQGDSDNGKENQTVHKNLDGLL
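Human kidney-isoform GLS in 45 mM KH2PO4 pH 8.2, 0.02% Tween-20, with compound, started with 1mM L-Glutamine (added stock). Glutamate oxidase/HRP/Amplex red coupled fluorescence read at start and after 30 min at RT.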
HP1b chromo inh: HTS for Inhibitors of HP1-beta Chromodomain Interactions with Methylated Histone Tails | Potency, µM (top dose mostly 114 µM), inactives show top-dose activity change, negative = inhibition, hits mostly inhibitors | 390,000 tested, 0.56% active | AlphaScreen HP1-beta / biotin-H3K9me3 peptide binding | Chromobox protein homolog 1 (Homo sapiens), P83916; further: nearly all actives have a fitted effect of over 70% in size
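HP1-beta protein (50 nM final) preincubated 30 min at room temperature with biotinylated H3(1-18)K9me3 peptide (50 nM) in PBS pH 7.4, 0.01% Tween-20, then compound added for 30 min. AlphaScreen streptavidin donor/nickel chelate acceptor beads (10 ug/mL final), 30 min dark, luminescence read.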
BAZ2B inh: qHTS Assay for Inhibitors of BAZ2B; Bromodomain adjacent to zinc finger domain protein 2B (Homo sapiens), Q9UIF8; AlphaScreen BAZ2B-H3K14Ac peptide displacement; Potency, µM (top dose mostly 114 µM), for the others: at the top dose activity change, negative = inhibition, hits mostly inhibitors; 360,000 tested, 4.4% active; further: on the % scale 0 is the no-effect control and ±100 the full control effect; nearly all actives have a fitted effect of over 60% in size
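AlphaScreen luminescence quantifies BAZ2B engagement of H3K14Ac peptide; the protein and biotinylated peptide are both at 50 nM final, buffer PBS pH 7.4 with 0.01% Tween-20, all steps at room temperature.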
JMJD2A Tudor inh: qHTS Assay for Inhibitors of JMJD2A-Tudor Domain; Lysine-specific demethylase 4A (Homo sapiens), O75164; AlphaScreen JMJD2A-Tudor / H3K4me3 peptide binding; Potency, µM (series often up to 114 µM), without a hit: top-dose activity change, negative = inhibition, usual class: inhibitors; 390,000 tested, 4.4% active; AID 504339, 2011; further: on the % scale 0 is the no-effect control and ±100 the full control effect; nearly all actives have a fitted effect of over 50% in size
G9a block: qHTS Assay for Inhibitors of Histone Lysine Methyltransferase G9a; Histone-lysine N-methyltransferase EHMT2 (Homo sapiens), Q96KQ7; G9a H3K9 monomethylation, AlphaScreen, 2 h; Potency, µM (top dose mostly 102 µM), inactives show at the highest dose activity, negative = inhibition, actives largely listed as inhibitors; 350,000 tested, 8.8% active; AID 504332, 2011; further: on the % scale 0 is the no-effect control and ±100 the full control effect; nearly all actives have a fitted effect of over 75% in size
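Chemiluminescent proximity detection of H3K9 monomethylation, read after 10 min bead incubation in the dark. Reaction: 20 nM G9a, 500 nM biotin-H3K9 peptide, 20 uM SAM cofactor, 2 h, room temperature, following 15 min enzyme-compound preincubation.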
* = called active by the depositor; u = inconclusive; x = not tested or not shown; [ ] = dose if it differs, or a comment. In the library only some 10% were active in any assay of this set; here they are far more common. The call rests on the fitted dose curve; in most records, active means well fitted curve in the direction sought with a large enough effect; inconclusive means small, poorly fitted or top-dose-only effect, or another doubt; inactive means no such curve, though single readings can be large; an effect the other way counts as inactive or inconclusive. Potency means the concentration at half of the fitted maximal effect.

SMILES	GLS inhibitor	HP1b chromo inh	BAZ2B inh	JMJD2A Tudor inh	G9a block
Cc1c(C(=O)O)cccc1-c1ccc(C=O)o1	-16.6%	5.1%	-9.9%	-30.7%	u
COc1cccc(NC(=O)Cn2cc(S(=O)(=O)N3CCCC3)c(S(=O)(=O)N3CCCC3)c2)c1	-5.2%	5.3%	0.4%[57.1 µM]	-28.8%	-7.2%[59 µM]
CCC(C)NC(=O)C1CCN(CCCc2ccccc2)CC1 (stereo not drawn)	-13.5%	-28.0%	50.1µM*	10µM*	14.1µM*
Cc1cccc2cc(CN(CC3CCCO3)C(=O)c3ccco3)c(=O)[nH]c12 (stereo not drawn)	-7.6%	36.2%	-29.3%	-6.0%	50.1µM*
Cc1ccc(CN2CCSc3ccc(C(=O)NCc4cccnc4)cc32)cc1	21.1%	-4.7%	u	39.8µM*	u
CC1(Cc2ccc(C(F)(F)F)o2)C(=O)Nc2cc(-c3ccc(F)cc3F)ccc21 (stereo not drawn)	-7.2%	x	x	x	x
Cc1oc2ccc(Br)cc2c(=O)c1-c1nn[nH]n1	12.2%	6.0%	56.2µM*	u	u
COc1ccccc1NC(=O)/C=C\c1ccco1	-11.2%	-1.1%	u	-31.4%	39.8µM*
C/C=C\C=C/C(=O)Nc1cccc(C2=NOC3(C2)C[C@@H](C(N)=O)N(C(=O)C2(C)CC2)C3)c1 (stereo partly drawn)	-4.1%	-32.6%	-4.9%	u	u
COc1cccc(N2CC(C(=O)Nc3nnc(SCC(=O)NC4CCCC4)s3)CC2=O)c1 (stereo not drawn)	0.9%	36.8%	-25.0%	-7.3%	31.6µM*
C/C=C/C=C/C(=O)N1CC[C@]23c4ccccc4N[C@H]4N(C)c5cccc6c5[C@]42CCN([C@H]6C2OC2(C)C)[C@H]13 (stereo partly drawn)	21.3%	-32.4%	50.1µM*	50.1µM*	u
O=C(C#Cc1ccccc1)c1cccc([N+](=O)[O-])c1	57.0%	20.1%	u	-13.6%	3.55µM*
O=C1/C(=C/c2ccco2)SC(=S)N1CCC(=O)N1CCCCC1CCO (stereo not drawn)	-29.0%	37.0%	50.1µM*	-4.7%	44.7µM*
Cc1cc(NC(=O)CN2C(=O)CC(c3ccco3)Sc3ccccc32)no1 (stereo not drawn)	-10.8%	-10.7%	-30.4%	u	12.6µM*
CCSc1ccccc1C(=O)NCCCn1ccnc1	-7.5%	29.2%	2.8%	-30.7%	20µM*
c1ncc(CC2CCNCC2)[nH]1	x	x	x	x	7.1%[59 µM]
CC(C)Oc1ccc(C(=O)Nc2ccccc2N2CCCC2)cc1	21.8%	u	u	-4.6%[11.4 µM]	44.7µM*
CCCCn1c(SCC(=O)c2ccc(OC)c(OC)c2)nc2cc(S(N)(=O)=O)ccc21	-6.5%	23.7%	-0.6%	-10.3%	50.1µM*
O=C(CN1CCCc2ccccc21)N/N=C/c1ccccc1	2.6%	6.8%	u	-32.1%	44.7µM*
Cc1cc2c(NC(=O)CC(C)(C)CC(=O)O)cccc2nn1	u	23.9%	50.1µM*	-18.6%	x
CC(=NNC(=S)N1CC2CCC(CC2)C1)c1ccccn1	-2.0%	x	x	x	x
Cc1ccc2nc(-c3ccco3)c(Nc3ccc4c(c3)OCCO4)n2c1	-13.3%	40.8%	-13.4%	-9.6%	u
O=c1[nH]c(/C=C/c2ccc(Cl)cc2Cl)c([N+](=O)[O-])c(=O)[nH]1	-2.7%	6.0%	56.2µM*	-21.1%	u
CCOc1ccc(N=C2C(=O)Nc3ccc(C)c(Br)c32)cc1	-10.4%	u	35.5µM*	u	u
C#CCOCCOCCOCCNc1nc(N2CCN(C(=O)[C@H]([C@@H](C)CC)n3cc([C@@H](N)CC(C)C)nn3)CC2)nc(N2CCN(C(=O)[C@H](Cc3ccc(O)cc3)n3cc([C@@H](N)CC(C)C)nn3)CC2)n1	11.7%	17.5%	50.1µM*	u	u
SMILES	GLS inhibitor	HP1b chromo inh	BAZ2B inh	JMJD2A Tudor inh	G9a block
CCOC(=O)[C@]12CCCC=C1N(Cc1ccco1)C(=O)[C@H](CC(=O)NCCc1ccccc1OC)C2	1.9%	x	x	x	x
O=C(Nc1cc(=O)[nH]c2ncnn12)c1ccccc1	-21.2%	25.1%	-30.2%	-19.5%	3.2%[59 µM]
CCCN1CCN(CCNC(=O)Nc2cc(C)ccc2OC)CC1	10.4%	28.2%	-9.6%	-12.3%	-3.0%[59 µM]
Cc1cc(C)c(OCC(=O)Nc2ccc(S(=O)(=O)N3CCOCC3)cc2)c(C)c1	5.5%	8.8%	-15.9%	-17.5%	44.7µM*
O=c1[nH]c(/C=C/c2cccc([N+](=O)[O-])c2)c([N+](=O)[O-])c(=O)[nH]1	12.9%	-6.4%	12.7%	-4.1%	79.4µM*
Cc1cc2ccccn2c1C(=O)c1nc(NCc2ccco2)ncc1Cl	-1.5%	-17.5%	u	u	u
COc1ccc(Cn2ccnc2SCC(=O)Nc2ccccc2F)cc1	1.0%	6.7%	u	-16.7%	u
CC1CC(=O)C=C(O)C1C(=O)OC(C)(C)C (stereo not drawn)	6.3%	6.7%	-22.5%	-0.7%	-5.5%[12.7 µM]
CCN(CC)c1ccc(C(=O)NCc2ccc3c(c2)CCN3C(=O)c2ccc(F)cc2)cc1	6.9%	29.3%	-18.8%	-19.3%	-28.6%[59 µM]
N#Cc1nc(COc2ccccc2)oc1N1CCC(Cc2ccccc2)CC1	0.5%	u	u	-31.8%	12.6µM*
Cc1nc2nc(C)c(NS(=O)(=O)c3ccc4c(c3)CCCC4)c(=O)n2[nH]1	32.5%	-16.1%	-6.2%	3.5%	70.8µM*
CCOC(=O)N1CCC(NC(=O)c2cnn(-c3cccc(F)c3)c2-n2cccc2)CC1	1.1%	20.3%	-5.6%	-14.9%	-1.8%[59 µM]
COCCCNC(=O)c1ccc2c(c1)NC(=O)C(C(C)C)N2 (stereo not drawn)	4.4%	20.3%	2.2%	-13.7%	2.7%[59 µM]
O=c1[nH]c2ccccc2n1Cc1ccccc1	-0.1%	42.6%	-6.3%	1.4%	-14.4%[59 µM]
O=C(N=C1SC2CS(=O)(=O)CC2N1c1ccc(Cl)cc1Cl)C1CC1 (stereo not drawn)	-7.5%	27.5%	-23.1%	-9.7%	79.4µM*
COc1ccc(OCC(=O)NNC(=O)C(=O)N2CCCC2)cc1	-3.2%	33.6%	u	-4.3%	20µM*
O=C(/C(=C/O)N=Nc1ccccc1Cl)c1ccccc1	u	31.6µM*	12.6µM*	-26.3%[11.4 µM]	39.8µM*
CCc1c(C)sc(NC(=O)C2CC2c2ccccc2)c1C(N)=O (stereo not drawn)	-8.5%	-0.4%	-4.9%	-30.6%	14.1µM*

Screening data as filed in PubChem.
